From PubChem BioAssay (NCATS)
Several values for one entry are separate records, joined by “and”; a condition that tells them apart may be missing. Equal values may be shown once. Inconclusive results are not listed. Activity calls are given as the source filed them. Unless noted, calls come from the whole dose curve; as a rule, active = well fitted cell-killing curve with a large enough effect; inconclusive = small, poorly fitted or top-dose-only effect; inactive = flat fitted curve, though single readings scatter.

Columns and labels:
[1] = Cell Viability - LYMP2-025 (AID 976); note: series mostly up to about 92 µM
Method in brief: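 Human lymphoblastoid LYMP2-025 cells (2500/well) were pre-incubated 5 hr at 37 C, then treated with compounds for 24 hr at 37 C in complete medium. Viability was read as intracellular ATP by CellTiter-Glo luminescence; AC50 from Hill fits.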

[2] = Cell Viability - LYMP2-002 (AID 977); note: series mostly up to about 92 µM
Method in brief: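 Human lymphoblastoid LYMP2-002 cells, 2500 per well, exposed to compounds for 24 h at 37 C in complete medium; viability read as intracellular ATP by CellTiter-Glo luminescence, AC50 from Hill fits.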

[3] = Cell Viability - LYMP2-006 (AID 978); note: series mostly up to about 92 µM; nearly all actives have a fitted effect of over 60% in size
Method in brief: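 Potency values are Hill-fit AC50s for decreases in intracellular ATP (CellTiter-Glo luminescence). LYMP2-006 lymphoblastoid cells, 2500 per well, were exposed to compound in complete culture medium for 24 hr at 37 C.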

[4] = Cell Viability - LYMP2-007 (AID 979);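 note: cells exposed to compound for 24 h before reading; nearly all actives have a fitted effect of over 60% in size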
Method in brief: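 Human lymphoblastoid cells (2500/well) were plated in complete medium, incubated 5 hr at 37 C, then exposed to compounds for 24 hr at 37 C. Intracellular ATP was read by CellTiter-Glo luminescence after 30 min at room temperature; AC50 from Hill fits.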

[5] = Cell Viability - LYMP2-010 (AID 981); note: nearly all actives have a fitted effect of over 55% in size
Method in brief: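 Human lymphoblastoid LYMP2-010 cells (2500/well) were preincubated 5 hr at 37 C, then exposed to compounds for 24 hr at 37 C in complete medium. Intracellular ATP was measured by CellTiter-Glo luminescence after 30 min at room temperature; AC50 from Hill-fitted concentration-response.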

[6] = Cell Viability - LYMP2-012 (AID 982);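 note: cellular ATP by luciferase luminescence where a drop means cytotoxicity; cells exposed to compound for one day before reading; nearly all actives have a fitted effect of over 55% in size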
[7] = Cell Viability - LYMP2-014 (AID 983); note: series mostly up to about 92 µM; nearly all actives have a fitted effect of over 50% in size
Method in brief: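 Human lymphoblastoid cells (2500/well) were pre-incubated 5 hr at 37 C, then exposed to compounds in complete medium for 24 hr at 37 C. Intracellular ATP was read by CellTiter-Glo luminescence after 30 min at room temperature; AC50 from Hill fits.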

[8] = Cell Viability - LYMP2-016 (AID 984); note: nearly all actives have a fitted effect of over 55% in size
Method in brief: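 Cytotoxicity was scored by luminescent ATP content (CellTiter-Glo) after 24 h compound exposure at 37 C of a human lymphoblastoid line at 2500 cells/well. Concentration-response data were fitted to the Hill equation for AC50.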

[9] = Cell Viability - LYMP2-018 (AID 985);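 note: compound exposure lasted 24 hr at 37 °C; nearly all actives have a fitted effect of over 50% in size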
Method in brief: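 Human lymphoblastoid cells (2500/well) were pre-incubated 5 hr at 37 C, then exposed to compounds for 24 hr at 37 C in complete medium. Viability was read as intracellular ATP by CellTiter-Glo luminescence; AC50 values came from Hill-equation fits.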

[10] = Cell Viability - LYMP2-020 (AID 986); note: series mostly up to about 92 µM; nearly all actives have a fitted effect of over 55% in size
Method in brief: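 Human lymphoblastoid cells, 2500/well, were pre-incubated 5 hr at 37 C, then exposed to compounds for 24 hr at 37 C in complete medium. Intracellular ATP was read by CellTiter-Glo luminescence, and AC50 was derived by Hill fitting of concentration-response data.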

[11] = Cell Viability - LYMP2-022 (AID 987); note: nearly all actives have a fitted effect of over 55% in size
Method in brief: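 Human lymphoblastoid cells, 2500/well, preincubated 5 hr at 37 C, then exposed to compounds over a concentration range for 24 hr at 37 C in complete medium. Viability read as intracellular ATP by CellTiter-Glo luminescence after 30 min at room temperature; AC50 from Hill fits.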

[12] = Cell Viability - LYMP2-024 (AID 988); note: nearly all actives have a fitted effect of over 60% in size
Method in brief: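 Human lymphoblastoid cells (2500/well) in complete medium were preincubated 5 hr at 37 C, then exposed to compounds for 24 hr at 37 C. Intracellular ATP was read by CellTiter-Glo luminescence; AC50 from Hill-equation fits of concentration-response data.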

[13] = Cell Viability - LYMP2-026 (AID 989); note: nearly all actives have a fitted effect of over 50% in size
Method in brief: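 Human lymphoblastoid cells (2500/well) in complete medium were preincubated 5 hr at 37 C, then exposed to compounds for 24 hr at 37 C. Cellular ATP was read by CellTiter-Glo luminescence; AC50 from Hill-equation fits of concentration-response data.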

[14] = Cell Viability - LYMP1-002 - Assay at 24 hr (AID 993)
Method in brief: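 Human lymphoblastoid LYMP1-002 cells, 2500/well in complete medium, were treated with compounds for 24 h at 37 C; intracellular ATP was read by CellTiter-Glo luminescence. AC50 values came from Hill-equation fits of qHTS concentration-response data.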

[15] = Cell Viability - LYMP1-002 - Assay at 40 hr (AID 994); note: nearly all actives have a fitted effect of over 60% in size
Method in brief: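 Human lymphoblastoid cells, 2500/well in complete medium, were preincubated 5 hr at 37 C, then exposed to compounds for 40 hr at 37 C. Intracellular ATP was read by CellTiter-Glo luminescence after 30 min at room temperature; AC50 from Hill-equation fits.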

[16] = qHTS Assay for Identification of Small Molecule Inducers of Hypoxia Response (AID 2120; active = well fitted curve in the direction sought with a large enough effect in the signal ratio, with a control signal flat, not every such curve was filed as active; the % refers to the signal ratio)
Method in brief: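 HRE-beta-lactamase reporter in CellSensor HRE-bla ME-180 cells, 2500 cells/well in Opti-MEM with 0.5% dialyzed FBS; compounds tested as titration series, 17 h at 37 degrees C. CCF4 substrate 2.5 h at room temperature; AC50 from 460/530 nm ratio.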

[17] = target: Estrogen receptor (Homo sapiens) (UniProt P03372); assay: qHTS assay for small molecule antagonists of estrogen receptor alpha signaling (AID 588513; active = well fitted curve in the direction sought with a large enough effect in the signal ratio, with a control signal flat, not every such curve was filed as active; the % refers to the signal ratio)
Method in brief: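 Antagonist mode: inhibition of 0.5 nM 17-beta-estradiol-driven beta-lactamase reporter in HEK 293 ER-alpha-UAS-bla cells, 18 h at 37C, CCF4 readout after 2 h at RT. Normalised to estradiol and DMSO; titration fitted to Hill.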

[18] = target: Glucocorticoid receptor (Homo sapiens) (UniProt P04150); assay: qHTS assay for small molecule antagonists of glucocorticoid receptor signaling (AID 588533; active = well fitted inhibition curve with a large enough effect in the signal ratio, with a control signal flat, not every such curve was filed as active; the % refers to the signal ratio)
Method in brief: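 Antagonist-mode qHTS: compound titrations added to GRE-bla HeLa cells, then dexamethasone 2 nM final; 18 h, 37 C. CCF4 FRET fluorescence normalized to dexamethasone and DMSO; IC50 from Hill fit.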

[19] = qHTS assay for small molecule antagonists of peroxisome proliferator-activated receptor delta signaling (AID 588535; active = well fitted inhibition curve with a large enough effect in the signal ratio, with a control signal flat, not every such curve was filed as active; the % refers to the signal ratio;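 for max response: cells co-treated with a PPAR-delta agonist as stimulator during compound exposure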); settings: HEK293T PPARd-UAS-bla, beta-lactamase FRET ratio, 18 h; 460 nm channel
Method in brief: (§1)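 Cells were seeded at 4000 per well in assay medium containing 2% charcoal/dextran FBS and held 5 hrs at 37 C. Compounds were then added for 18 hrs. CCF4 substrate was applied for 2 hrs at room temperature before fluorescence reading.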

[20] = target: Peroxisome proliferator-activated receptor delta (Homo sapiens) (UniProt Q03181); assay: as above
Method in brief: as §1

[21] = target: Vitamin D3 receptor (Homo sapiens) (UniProt P11473); assay: qHTS assay for small molecule antagonists of vitamin D receptor signaling (AID 588541; calls by dose curve;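 note: receptor activated by calcitriol during compound treatment; series mostly up to about 77 µM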)
Method in brief: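 VDR-UAS-bla HEK293T cells in 2% charcoal-stripped FBS were stimulated with 1-alpha,25-dihydroxyvitamin D3 (3 nM final) plus compound for 16 h at 37 C. The beta-lactamase CCF4 readout was normalized to 50 nM agonist and DMSO, and Hill fits gave IC50.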

[22] = target: Vitamin D3 receptor (Homo sapiens) (UniProt P11473); assay: qHTS assay for small molecule agonists of vitamin D receptor signaling (AID 588543; calls by dose curve)
Method in brief: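 Agonist-mode beta-lactamase reporter: HEK293T VDR-UAS-bla cells in charcoal-stripped 2% FBS, compound series 16 h 37 C, CCF4 2 h RT. EC50 from Hill fit, scaled against DMSO and 50 nM calcitriol control.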

Sequence of Vitamin D3 receptor (Homo sapiens) (P11473 whole entry, looked up): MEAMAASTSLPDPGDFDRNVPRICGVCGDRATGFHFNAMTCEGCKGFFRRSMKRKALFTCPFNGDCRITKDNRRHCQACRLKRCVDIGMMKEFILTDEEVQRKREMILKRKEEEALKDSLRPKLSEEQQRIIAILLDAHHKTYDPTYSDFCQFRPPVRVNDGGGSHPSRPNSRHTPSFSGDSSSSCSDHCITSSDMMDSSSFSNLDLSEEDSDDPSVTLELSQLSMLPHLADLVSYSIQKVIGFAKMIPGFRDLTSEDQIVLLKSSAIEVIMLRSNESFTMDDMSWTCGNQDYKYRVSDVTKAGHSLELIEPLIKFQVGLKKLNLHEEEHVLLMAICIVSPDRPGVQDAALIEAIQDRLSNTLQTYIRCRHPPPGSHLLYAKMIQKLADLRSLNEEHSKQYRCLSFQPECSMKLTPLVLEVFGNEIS
Sequence of Estrogen receptor (Homo sapiens) (P03372 whole entry, looked up): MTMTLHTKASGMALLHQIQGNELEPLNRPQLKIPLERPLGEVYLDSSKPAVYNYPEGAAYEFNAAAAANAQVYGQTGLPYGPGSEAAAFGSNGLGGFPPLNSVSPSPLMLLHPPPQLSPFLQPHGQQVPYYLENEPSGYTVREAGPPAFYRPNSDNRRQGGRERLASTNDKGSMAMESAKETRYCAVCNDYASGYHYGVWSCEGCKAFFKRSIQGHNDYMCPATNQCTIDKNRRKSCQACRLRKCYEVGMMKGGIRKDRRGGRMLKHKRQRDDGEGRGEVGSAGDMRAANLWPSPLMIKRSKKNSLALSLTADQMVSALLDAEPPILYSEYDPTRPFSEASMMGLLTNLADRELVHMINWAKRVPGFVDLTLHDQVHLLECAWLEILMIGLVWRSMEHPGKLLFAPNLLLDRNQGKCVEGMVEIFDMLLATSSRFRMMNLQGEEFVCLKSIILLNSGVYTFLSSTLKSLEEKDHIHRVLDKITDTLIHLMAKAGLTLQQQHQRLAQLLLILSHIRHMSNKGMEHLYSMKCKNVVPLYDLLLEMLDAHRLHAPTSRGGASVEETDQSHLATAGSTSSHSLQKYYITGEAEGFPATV
Sequence of Peroxisome proliferator-activated receptor delta (Homo sapiens) (Q03181 whole entry, looked up): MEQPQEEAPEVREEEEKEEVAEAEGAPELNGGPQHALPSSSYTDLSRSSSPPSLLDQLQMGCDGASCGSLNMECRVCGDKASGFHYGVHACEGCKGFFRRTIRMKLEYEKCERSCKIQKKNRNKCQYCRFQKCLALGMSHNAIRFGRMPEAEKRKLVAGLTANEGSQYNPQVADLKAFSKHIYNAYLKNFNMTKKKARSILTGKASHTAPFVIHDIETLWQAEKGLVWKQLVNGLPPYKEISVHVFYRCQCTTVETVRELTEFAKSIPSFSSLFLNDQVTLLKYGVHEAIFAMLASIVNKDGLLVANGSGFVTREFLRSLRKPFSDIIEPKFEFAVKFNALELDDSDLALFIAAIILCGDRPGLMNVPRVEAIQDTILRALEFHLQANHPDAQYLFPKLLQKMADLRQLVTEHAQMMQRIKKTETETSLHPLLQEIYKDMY
Sequence of Glucocorticoid receptor (Homo sapiens) (P04150 whole entry, looked up): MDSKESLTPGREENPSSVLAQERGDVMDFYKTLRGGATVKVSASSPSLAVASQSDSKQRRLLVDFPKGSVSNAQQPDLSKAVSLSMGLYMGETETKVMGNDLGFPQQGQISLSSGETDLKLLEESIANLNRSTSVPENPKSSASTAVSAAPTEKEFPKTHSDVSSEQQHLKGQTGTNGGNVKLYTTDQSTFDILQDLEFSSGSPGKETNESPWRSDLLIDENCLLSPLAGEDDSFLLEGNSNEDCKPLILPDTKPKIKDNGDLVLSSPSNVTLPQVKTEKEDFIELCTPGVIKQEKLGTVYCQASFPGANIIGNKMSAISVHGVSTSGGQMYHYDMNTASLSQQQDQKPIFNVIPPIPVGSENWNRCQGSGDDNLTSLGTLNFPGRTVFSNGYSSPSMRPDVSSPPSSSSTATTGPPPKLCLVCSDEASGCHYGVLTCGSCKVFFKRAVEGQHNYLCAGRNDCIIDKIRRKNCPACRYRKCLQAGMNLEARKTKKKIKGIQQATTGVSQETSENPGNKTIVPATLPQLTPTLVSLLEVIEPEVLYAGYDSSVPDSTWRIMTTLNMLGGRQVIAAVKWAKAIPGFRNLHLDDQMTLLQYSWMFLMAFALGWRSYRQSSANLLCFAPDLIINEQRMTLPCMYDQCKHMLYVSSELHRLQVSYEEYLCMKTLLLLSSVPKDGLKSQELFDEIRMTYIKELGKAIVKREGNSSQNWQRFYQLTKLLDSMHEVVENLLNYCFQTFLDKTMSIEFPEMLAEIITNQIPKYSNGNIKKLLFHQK

CC12CCC(CC1=O)C2(C)C (configuration not stated)
-33.5% and 11.1%: max response [19]
inactive: Potency [1] | Potency [2] | Potency [3] | Potency [4] | Potency [5] | Potency [6] | Potency [7] | Potency [8] | Potency [9] | Potency [10] | Potency [11] | Potency [12] | Potency [13] | Potency [14] | Potency [15] | outcome [16] | Potency [17] | Potency [18] | Potency [20] | outcome [21] | outcome [22]
